Laboratory results published in PubChem BioAssay (NCI).
About 83,000 compounds went through this panel and 20% of them were active in at least one assay; those are over-represented in the sample as a whole.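 In brief: 96-well plates, 48 h treatment, single concentration, percent growth endpoint.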 Calls of active or inactive are those of the source. Rule for the calls: active = growth percent below 10; inactive = the rest.

Assays:
Assay in all cases: NCI-60 one-dose screen, 48 h (100 = growth as untreated, 0 = no growth, -100 = all killed)
Details in all cases: 10 µM
NCI-H23 lung = system: NCI-H23 lung
NCI-H322M lung = system: NCI-H322M lung
HOP-62 NSCLC = system: HOP-62 NSCLC
NCI-H460 lung = system: NCI-H460 lung
HOP-92 NSCLC = system: HOP-92 NSCLC
NCI-H522 lung = system: NCI-H522 lung
A549/ATCC NSCLC = system: A549/ATCC NSCLC
786-0 renal = system: 786-0 renal
NCI-H226 lung = system: NCI-H226 lung
COLO 205 colon = system: COLO 205 colon

Measured: growth

NC(=O)c1cc([N+](=O)[O-])c(Cl)c([N+](=O)[O-])c1Cl
active: HOP-92 NSCLC -52.2% | NCI-H522 lung -82.4%
inactive: NCI-H23 lung 25.6% | NCI-H322M lung 98.3% | HOP-62 NSCLC 35.9% | NCI-H460 lung 72.2% | A549/ATCC NSCLC 89.6% | 786-0 renal 13.2%

Cc1cc(C)c(C[N+](C)(C)C)c(C)c1C
inactive: NCI-H226 lung 11.7%
active: NCI-H23 lung 3.56% | NCI-H322M lung 1.22% | HOP-62 NSCLC 5.53% | NCI-H460 lung 5.07% | NCI-H522 lung -39.5% | A549/ATCC NSCLC 5.53% | 786-0 renal 4.58% | COLO 205 colon 0.186%

O=C1C(=O)c2ccccc2-c2ccccc21
inactive: NCI-H322M lung 101%
active: NCI-H23 lung -54.3% | HOP-62 NSCLC -70% | NCI-H460 lung 3.18% | HOP-92 NSCLC -87.7% | NCI-H522 lung -58.5% | A549/ATCC NSCLC -47.9% | 786-0 renal -88.2%

C[CH2][Hg][S]c1ccccc1C(=O)O
active: NCI-H226 lung -53.4% | NCI-H522 lung -77.2% | 786-0 renal 1.68% | COLO 205 colon -100%
inactive: NCI-H23 lung 11.3% | NCI-H322M lung 66.2% | HOP-62 NSCLC 47.2% | NCI-H460 lung 36% | A549/ATCC NSCLC 35%

O=S(=O)(F)c1ccc(Cl)cc1
inactive: NCI-H23 lung 100% | NCI-H322M lung 123% | HOP-62 NSCLC 106% | NCI-H460 lung 113% | HOP-92 NSCLC 86.8% | NCI-H522 lung 101% | A549/ATCC NSCLC 98.3% | 786-0 renal 107% | COLO 205 colon 107%

CCCCCCCC[N+]12CN3CN(CN(C3)C1)C2
inactive: NCI-H23 lung 92% | NCI-H322M lung 84.8% | HOP-62 NSCLC 102% | NCI-H460 lung 101% | HOP-92 NSCLC 85.9% | NCI-H522 lung 97.9% | A549/ATCC NSCLC 97.8% | 786-0 renal 89.5% | COLO 205 colon 104%

CC[C@@]1(O)C[C@H](OC2CC(N(C)C)C(O)C(C)O2)c2c(cc3c(c2O)C(=O)c2c(O)ccc(O)c2C3=O)[C@H]1C(=O)OC (stereo partly specified)
active: NCI-H23 lung -79.6% | NCI-H322M lung -78.6% | HOP-62 NSCLC -69.6% | NCI-H460 lung -64% | HOP-92 NSCLC -68.9% | NCI-H522 lung -70.1% | A549/ATCC NSCLC -84.8% | 786-0 renal -97.5% | COLO 205 colon -80.1%

CCOP(=O)(OCC)C(O)c1ccccc1Cl (stereo unspecified)
inactive: NCI-H23 lung 99.4% | NCI-H322M lung 93.8% | HOP-62 NSCLC 109% | NCI-H460 lung 102% | NCI-H522 lung 95.7% | A549/ATCC NSCLC 105% | 786-0 renal 102% | COLO 205 colon 107%

O=[N+]([O-])/C=C\c1ccc2c(c1)OCO2
inactive: NCI-H23 lung 87.2% | NCI-H322M lung 113% | NCI-H460 lung 84.8% | HOP-92 NSCLC 79.3% | NCI-H522 lung 72.2% | A549/ATCC NSCLC 81.7% | 786-0 renal 89.6%

COc1cc([C@@H]2c3cc4c(c(O)c3C[C@H]3COC(=O)[C@@H]32)OCO4)cc(OC)c1OC
active: NCI-H460 lung 0.25% | HOP-92 NSCLC -31.4% | NCI-H522 lung -25% | 786-0 renal -69.8% | COLO 205 colon -69.5%
inactive: NCI-H23 lung 17.3% | NCI-H322M lung 21.9% | A549/ATCC NSCLC 24.9%

CC1CCC2(OC1)OC1C(O)C3C4CCC5CC(OC6OC(CO)C(OC7OC(CO)C(O)C(OC8OCC(O)C(O)C8O)C7OC7OC(CO)C(O)C(OC8OC(CO)C(O)C(O)C8O)C7O)C(O)C6O)C(O)CC5(C)C4CCC3(C)C1C2C (stereo unspecified)
active: NCI-H23 lung -51.5% | HOP-62 NSCLC -95.3% | NCI-H460 lung 5.81% | HOP-92 NSCLC -3.92% | NCI-H522 lung -71.4% | A549/ATCC NSCLC -40.2% | 786-0 renal -92%
inactive: NCI-H322M lung 13.2% | COLO 205 colon 22.7%

S=C=NCCc1ccccc1
inactive: NCI-H23 lung 20% | NCI-H322M lung 110% | HOP-62 NSCLC 85.2% | NCI-H460 lung 58.5% | HOP-92 NSCLC 56.5% | NCI-H522 lung 44.1% | A549/ATCC NSCLC 61.7% | 786-0 renal 71.5% | COLO 205 colon 63.1%

NNc1ccccc1
inactive: NCI-H23 lung 108% | NCI-H322M lung 114% | HOP-62 NSCLC 85.4% | NCI-H460 lung 60.4% | A549/ATCC NSCLC 84.3% | 786-0 renal 79.7% | COLO 205 colon 85.4%

COc1ccc(/C=C(\C)[N+](=O)[O-])cc1OC
inactive: NCI-H23 lung 64.7% | NCI-H322M lung 64.9% | HOP-62 NSCLC 63% | A549/ATCC NSCLC 36.3%
active: HOP-92 NSCLC -9.49% | NCI-H522 lung -69.4% | 786-0 renal -44.2% | COLO 205 colon -80.5%

COc1cc(/C=C/[N+](=O)[O-])cc(OC)c1OC
active: NCI-H460 lung 6.31% | NCI-H522 lung -54.8% | 786-0 renal -48% | COLO 205 colon -53.4%
inactive: NCI-H23 lung 45% | NCI-H322M lung 36.1% | HOP-62 NSCLC 16.8% | HOP-92 NSCLC 58.1% | A549/ATCC NSCLC 54.2%

O=[P+](O)c1ccccc1
inactive: NCI-H23 lung 107% | NCI-H322M lung 149% | HOP-62 NSCLC 93.9% | NCI-H460 lung 106% | HOP-92 NSCLC 101% | A549/ATCC NSCLC 107% | COLO 205 colon 112%

NC(=O)c1cc([N+](=O)[O-])c(Cl)c([N+](=O)[O-])c1
inactive: NCI-H23 lung 88.6% | NCI-H322M lung 109% | HOP-62 NSCLC 105% | NCI-H460 lung 107% | HOP-92 NSCLC 14.1% | A549/ATCC NSCLC 98.4% | 786-0 renal 91.2%
active: NCI-H522 lung -4.01% | COLO 205 colon -71.1%

O=C1C=Cc2ccccc2C1=O
inactive: NCI-H23 lung 73.5% | NCI-H322M lung 100% | HOP-62 NSCLC 73% | NCI-H460 lung 78.7% | HOP-92 NSCLC 93.7% | NCI-H522 lung 47.2% | A549/ATCC NSCLC 97.9% | 786-0 renal 110% | COLO 205 colon 117%

[Cl][Hg][c]1ccc2ccccc2c1
active: NCI-H23 lung -67.1% | NCI-H322M lung -53.1% | HOP-62 NSCLC -79.9% | NCI-H460 lung -4.3% | NCI-H522 lung -95.1% | 786-0 renal -92.2% | COLO 205 colon -87.4%
inactive: A549/ATCC NSCLC 19.6%

CC/C(=C/c1ccc(OC)cc1OC)[N+](=O)[O-]
active: NCI-H522 lung -41.7% | 786-0 renal -53%
inactive: NCI-H23 lung 59% | NCI-H322M lung 90.3% | HOP-62 NSCLC 74% | NCI-H460 lung 49.5% | A549/ATCC NSCLC 65.1%

CC(C)(C)OOC(=O)/C=C\C(=O)OOC(C)(C)C
inactive: NCI-H23 lung 103% | HOP-62 NSCLC 97.7% | NCI-H460 lung 109% | HOP-92 NSCLC 88.3% | NCI-H522 lung 107% | A549/ATCC NSCLC 110% | 786-0 renal 108%

CC(=O)Nc1c2sscc-2n(C)c1=O
active: NCI-H23 lung -95.3% | NCI-H322M lung -100% | HOP-62 NSCLC -100% | NCI-H460 lung -77.4% | NCI-H522 lung -90.8% | A549/ATCC NSCLC -65% | 786-0 renal -100%

CC/C(=C/c1ccc(OC)cc1)[N+](=O)[O-]
inactive: NCI-H23 lung 51.8% | NCI-H322M lung 86% | HOP-62 NSCLC 78.1% | NCI-H460 lung 52.7% | A549/ATCC NSCLC 62.3%
active: NCI-H522 lung -47.7% | 786-0 renal -83.5% | COLO 205 colon -60.3%

[O-][n+]1ccccc1S
inactive: NCI-H23 lung 73.5% | NCI-H322M lung 64.1% | HOP-62 NSCLC 58% | HOP-92 NSCLC 97.1% | A549/ATCC NSCLC 30.4% | 786-0 renal 46.3% | COLO 205 colon 16.1%
active: NCI-H460 lung 8.67% | NCI-H522 lung -34.7%

CC(=O)[O][Hg][c]1c(C)c(C)cc(C)c1C
active: NCI-H23 lung -45.3% | NCI-H322M lung 3.3% | HOP-62 NSCLC -82.6% | NCI-H460 lung -16.7% | NCI-H522 lung -96.4%
inactive: A549/ATCC NSCLC 91.5% | 786-0 renal 19%

COC(C(=O)C(O)C(C)O)C1Cc2cc3cc(OC4CC(OC(C)=O)C(OC5CC(O)C(OC)C(C)O5)C(C)O4)cc(O)c3c(O)c2C(=O)C1OC1CC(OC2CC(OC3CC(C)(O)C(OC(=O)C(C)C)C(C)O3)C(O)C(C)O2)C(O)C(C)O1 (stereo unspecified)
active: NCI-H23 lung 8.85% | NCI-H322M lung 7.22% | HOP-62 NSCLC -5.14% | NCI-H460 lung -10.2% | HOP-92 NSCLC -16.5% | NCI-H522 lung -60.9% | A549/ATCC NSCLC -39.3% | 786-0 renal 0.268% | COLO 205 colon -83.5%

Cc1ccc(NC(=O)CBr)cc1
active: NCI-H522 lung -55.6%
inactive: NCI-H23 lung 91.7% | NCI-H322M lung 99.4% | NCI-H460 lung 105% | HOP-92 NSCLC 96% | 786-0 renal 107% | COLO 205 colon 108%

O=C(CBr)Nc1ccccc1
inactive: NCI-H23 lung 93.1% | NCI-H322M lung 97.9% | HOP-62 NSCLC 109% | NCI-H460 lung 107% | HOP-92 NSCLC 101% | A549/ATCC NSCLC 98.5% | 786-0 renal 102% | COLO 205 colon 116%
active: NCI-H522 lung -84%

CCOP(=O)(OCC)/C(C#N)=C/c1ccc(Br)cc1
inactive: NCI-H23 lung 92.9% | NCI-H322M lung 105% | HOP-62 NSCLC 89.7% | NCI-H460 lung 104% | HOP-92 NSCLC 69.6% | NCI-H522 lung 89.7% | A549/ATCC NSCLC 102% | 786-0 renal 104% | COLO 205 colon 109%

O=[N+]([O-])/C=C/c1ccc(Cl)cc1[N+](=O)[O-]
active: COLO 205 colon -20.9%
inactive: NCI-H23 lung 65.6% | NCI-H322M lung 96.6% | HOP-62 NSCLC 62.9% | NCI-H460 lung 58.4% | HOP-92 NSCLC 92.3% | NCI-H522 lung 42.9% | A549/ATCC NSCLC 85.4% | 786-0 renal 28.3%

COc1cc(/C=C/[N+](=O)[O-])cc(Br)c1OC
inactive: NCI-H322M lung 99.5% | HOP-62 NSCLC 59.5% | HOP-92 NSCLC 72.6% | A549/ATCC NSCLC 57.2%
active: NCI-H23 lung -67.9% | NCI-H522 lung -71.5% | 786-0 renal -56.7%

Oc1c(I)cc(I)cc1I
inactive: NCI-H226 lung 98.6% | NCI-H322M lung 110% | HOP-62 NSCLC 103% | NCI-H460 lung 105% | HOP-92 NSCLC 106% | A549/ATCC NSCLC 106% | COLO 205 colon 116%
